This is a sample that favours compounds with a hit; in the whole collection about 4% have one here.
TROY NFkB inh: TROY signaling inhibition. Q293 LMP1-TROYcd NF-kB luciferase reporter, 4 h. 360,000 tested, 0.98% active. inhibition, % at 10 µM;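 active = compounds whose plate-normalised and pattern-corrected inhibition of the luciferase reporter signal at the single screening dose is 50% or more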
KKLEB cytotox: CF airway cell cytotoxicity counter-screen | KKLEB CF airway cells viability, ATPlite luminescence, overnight; stronger effect = lower value; cells stimulated with P. aeruginosa culture filtrate | activity change (cytotoxicity), % at 5 µM | 360,000 tested, 0.36% active | AID 602141;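 active = corrected activity change at or below -50% at 5 µM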
CF NFkB inh: cystic fibrosis NF-kB activation inhibition | KKLEB NF-kB-GFP reporter, PAF-induced, GFP fluorescence overnight | inhibition, % at 5 µM | AID 588850 | 360,000 tested, 0.86% active;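 active = at least 50% inhibition at 5 µM, scaled per plate between neutral and stimulator controls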;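 note: PAF is a Pseudomonas aeruginosa culture filtrate used as stimulus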
HIF-2a block: inhibitors of HIF-2a. AID 624352. inhibition, % at 18.8 µM. 360,000 tested, 0.72% active. 786-0 RCC cells HIF-2a reporter, luciferase luminescence, overnight;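 active = inhibition of the luminescence signal of 40% or more relative to plate controls, in a single-dose primary screen at 18.75 µM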
TWEAK-Fn14 inh: inhibitors of TWEAK-Fn14 interaction signaling; 360,000 tested, 2% active; AID 1159606; inhibition, % at 10 µM; TWEAK-stimulated Fn14 reporter cells, luciferase luminescence, 8 h; in the data active = inhibition above about 50%
Peg3 promoter: Peg3 promoter activity inhibition. AID 588405. 360,000 tested, 1.7% active. HeLa PEG-Prom luciferase reporter, luminescence, overnight. inhibition, % at 20 µM;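 active = inhibition of at least 50% at 20 µM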
Each line names hits and unclear results; the compound was inactive in the other large screens.

Cc1cc(SCC(=O)N/N=C/c2ccc(O)cc2O)nc2ccccc12	Peg3 promoter 53.9
CC(=O)Nc1cccc(-c2csc(Nc3ccccn3)n2)c1	TWEAK-Fn14 inh 57.9
Cc1[nH]c2ccccc2c1CN1CCC(Cc2ccccc2)CC1	Peg3 promoter 78.2
Cc1sc2ncnc(NCC3COc4ccccc4O3)c2c1C (centres undefined)	TWEAK-Fn14 inh 57
CCC(C)NCCOc1ccc(C(C)(C)c2ccccc2)cc1 (centres undefined)	Peg3 promoter 81
O=C1OC[C@H]2CCCN2C(=O)[C@@H](CC(=O)N(CCO)Cc2ccccc2)C/C=C\C[C@@H]1Cc1ccc(F)cc1	none
O=C(NC(=S)Nc1nc2ccccc2s1)c1cccs1	KKLEB cytotox -56
COc1ccc(CN(C)CCCn2cnc3c(OC)ncnc32)cc1OC	none
Cc1nn(CCCC(=O)Nc2cc(Oc3ccc(F)cc3)cc([N+](=O)[O-])c2)c(C)c1[N+](=O)[O-]	none
NC1=NC[C@H](Cc2ccc(O)cc2)N1CCCCC1CCCCC1	none
CC(NC(=O)CCNS(=O)(=O)c1cccc2nsnc12)c1ccccc1 (centres undefined)	TWEAK-Fn14 inh 54.1
COc1ccc(S(=O)(=O)Nc2noc3ccccc23)cc1OC	none
O=C(Nc1cnc2sccn2c1=O)c1ccc(Cl)cc1Cl	TWEAK-Fn14 inh 56.4
O=C(c1cc(-c2ccc3c(c2)OCO3)on1)N1CCN(c2ccccc2)CC1	TROY NFkB inh 65.0
CCNc1nc(NCC)nc(NS(=O)(=O)c2ccc(N)cc2)n1	none
CCN1CCN(C(=O)C2CCC(=O)N(Cc3cccc(C(F)(F)F)c3)C2)CC1 (centres undefined)	none
CC(NS(=O)(=O)c1ccc(Br)cc1)C(=O)NCCc1ccccc1 (centres undefined)	TROY NFkB inh 56.8
CN(C)S(=O)(=O)c1ccc(-c2csc(N/N=C/c3ccco3)n2)cc1	TROY NFkB inh 70.8, TWEAK-Fn14 inh 103.9, Peg3 promoter 61.2
Cc1ccc(CSc2nc(N)cc(=O)[nH]2)cc1	none
Clc1ccc(-c2nc(-c3ccncc3)no2)c(Cl)c1	none
C=CCOC(=O)C1=C(C)N(C)C(=O)NC1c1cc2c(cc1Br)OCO2 (centres undefined)	TROY NFkB inh 82.5, TWEAK-Fn14 inh 89.7, Peg3 promoter 66.8
O=C(COC(=O)C1CC(=O)N(c2ccc3c(c2)OCCO3)C1)NC1CCCc2ccccc21 (centres undefined)	TWEAK-Fn14 inh 56.1
O=C(NCCc1cccc(Cl)c1)c1ccc(OC2CCN(Cc3ccccn3)CC2)cc1	TROY NFkB inh 73, TWEAK-Fn14 inh 82
Cc1ccc(C)c(NC(=S)NC(NC(=O)Cc2ccccc2)C(Cl)(Cl)Cl)c1 (centres undefined)	Peg3 promoter 83.8
COc1ccc(CNC(=O)C[C@@H]2C=C[C@@H](NS(=O)(=O)c3cccc(OC)c3)[C@@H](CO)O2)cc1	none (no result: TROY NFkB inh, KKLEB cytotox, CF NFkB inh, TWEAK-Fn14 inh, Peg3 promoter)
CC1N=C(SCC(=O)c2ccc(F)cc2)N2C(C)N=C(SCC(=O)c3ccc(F)cc3)N12 (centres undefined)	none
Cc1cccc(Nc2nc(NCc3ccco3)c3ccccc3n2)c1	TWEAK-Fn14 inh 86, Peg3 promoter 85
O=C(CNCCc1ccc(F)cc1)Nc1cc(F)ccc1F	none
OCCOCCN1CCN(C2=Nc3ccccc3Sc3ccccc32)CC1	none
O=C(/C=C/c1ccco1)Nc1scc(-c2ccccc2)c1C(=O)O	TWEAK-Fn14 inh 66.9
O=C(/C=C/c1ccc2c(c1)OCCCO2)c1ccccc1O	TROY NFkB inh 55.6, TWEAK-Fn14 inh 74.6
CCOc1ccc(C(=O)c2cc([N+](=O)[O-])ccc2N2CCOCC2)cc1	CF NFkB inh 55
CC(C)NC(=O)C1C(c2ccc(C(F)(F)F)cc2)=Nc2ccccc2N1C(=O)c1cc2ccccc2[nH]1 (centres undefined)	none (no result: TROY NFkB inh, KKLEB cytotox, CF NFkB inh, TWEAK-Fn14 inh, Peg3 promoter)
Cc1cc(C(=O)OCC(=O)c2cccs2)ccc1[N+](=O)[O-]	none
Cc1nnc(Sc2cc(NCCCO)c([N+](=O)[O-])c3nonc23)s1	Peg3 promoter 56.1
COc1ccc(N/C=C2\CCc3ccccc3C2=O)cc1	TROY NFkB inh 70, TWEAK-Fn14 inh 87
CCOc1ccc(CCNC(=O)COC(=O)c2cccnc2SC)cc1OCC	none
O=C(N=C1SC2CS(=O)(=O)CC2N1c1ccc(F)c(Cl)c1)C1CCCO1 (centres undefined)	none
Cc1ccc(O)c(C(=O)/C=C/c2ccc3c(c2)OCCCO3)c1	TWEAK-Fn14 inh 56.0
Cc1cccnc1CCNC(=O)c1ccc(OC2CCN(Cc3ccccn3)CC2)cc1	TWEAK-Fn14 inh 55, Peg3 promoter 72
COc1cccc(/C=N/Nc2ncnc(N)c2[N+](=O)[O-])c1OC	TWEAK-Fn14 inh 84
NC(COCc1ccccc1)c1csc(NC(=O)Nc2cccc(Cl)c2)n1 (centres undefined)	Peg3 promoter 96
O=C(Nc1ccc2c(c1)OCO2)C1CC(=O)N(c2ccc3c(c2)OCCO3)C1 (centres undefined)	none
N#Cc1ccc(CSc2nc(N)cc(=O)[nH]2)cc1	TWEAK-Fn14 inh 72
COc1ccc(-c2cc(C(=O)NCC(c3ccccc3)N(C)C)c3ccccc3n2)cc1OC (centres undefined)	none
O=C(Nc1ccccc1Br)C1CC(=O)N(c2ccc3c(c2)OCCO3)C1 (centres undefined)	none
COc1cc([N+](=O)[O-])cc(/C=N/NC(=O)c2ccc(NC(=O)c3ccc(C)cc3)cc2)c1O	KKLEB cytotox -75.3, CF NFkB inh 82.0, TWEAK-Fn14 inh 70.4
CCOC(=O)c1ccc(NC(=O)c2cc3c(C)nn(-c4ccccc4Cl)c3s2)s1	KKLEB cytotox -70.4, CF NFkB inh 70.5
O=C(CCN=C1NS(=O)(=O)c2ccccc21)OCc1nnc(-c2ccccc2)o1	none
CCOC(=O)c1ccc(NC(C)=O)c([N+](=O)[O-])c1	TROY NFkB inh 68.8, TWEAK-Fn14 inh 58.9
COc1cc(NC(C)CCCN)c2ncccc2c1 (centres undefined)	TWEAK-Fn14 inh 85.7
O=C(NCC(=O)N(c1ccc(F)cc1)C(C(=O)NC1CCCCC1)c1cccnc1)c1ccco1 (centres undefined)	none
Cc1cc(O)cc2c1C1CCC3(C)C(O)CCC3C1C=C2 (centres undefined)	none
CCOc1ccc(OCCC(=O)OCC(=O)N2CCN(S(=O)(=O)c3ccc(Cl)cc3)CC2)cc1	CF NFkB inh 84
O=[N+]([O-])c1ccc(Sc2nccn2Cc2ccccc2)c([N+](=O)[O-])c1	TWEAK-Fn14 inh 69.5
Cc1ccc(S(=O)(=O)N2CCN(C(=O)C3CCN(c4ncnc5sc(C)c(C)c45)CC3)CC2)c(C)c1	TWEAK-Fn14 inh 50.6
Cc1cccc(NC(=O)/C(C#N)=C/c2cn(CC(=O)NCc3ccco3)c3ccccc23)c1	KKLEB cytotox -62.9, CF NFkB inh 59.7, Peg3 promoter 60.3
CCN(CC)c1ccc2c(O)cc(=O)oc2c1	TWEAK-Fn14 inh 85.5
Cc1ccc2[nH]nc(C(=O)N3CCCC(C(=O)c4ccc(Cl)cc4)C3)c2c1 (centres undefined)	TWEAK-Fn14 inh 59
CO[C@@]12[C@H](COC(N)=O)C3=C(C(=O)C(C)=C(N)C3=O)N1C[C@@H]1N[C@@H]12	none
CCC1CCCCN1C(=O)c1ccc(OC2CCN(C(=O)CCOC)CC2)cc1 (centres undefined)	none
O=C(CSc1nc2ccccc2s1)N/N=C/c1ccccc1C(=O)O	TROY NFkB inh 82.3, TWEAK-Fn14 inh 89.3
COc1ccc(C(=O)N2CCCC(C(=O)O)C2)c2ccccc12 (centres undefined)	none

Screening data from PubChem BioAssay.
